VP16 counter = Gal4-VP16 reporter inhibition counter-screen; Drosophila S2 Gal4-VP16 UAS-luciferase, luminescence, 20 h; Potency, µM (titrated, usually from 53.6 µM), most hits filed as inhibitors; hit rate 3.5% among 310,000; AID 2546;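 also: Gal4-VP16 expression switched on by copper sulfate through the metallothionein promoter; nearly all actives have a fitted effect of over 50% in size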
TDP1 cell noCPT = qHTS for Inhibitors of human tyrosyl-DNA phosphodiesterase 1 (TDP1): qHTS in cells in absence of CPT; DT40 Tdp1-/- hTDP1 cells, no CPT, ATP luminescence, 48 h; Potency, µM (top dose mostly 46.2 µM), usual class: inhibitors; hit rate 15% among 420,000; AID 686978, 2013; also: nearly all actives have a fitted effect of over 55% in size
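Seeded 400 DT40-hTDP1 cells/well (vehicle DMSO, no 20 nM CPT); pinned compounds; ≥48 hr at 37 °C; CellTiter-Glo luminescence as viability measure.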
TDP1 inh = TDP1 (human) enzyme inhibition. Potency, µM (doses to about 130 µM), actives largely listed as inhibitors. recombinant TDP1, AlphaScreen DNA substrate cleavage. hit rate 0.28% among 350,000; also: nearly all actives have a fitted effect of over 40% in size
Target sequence (Q9NUW8 whole entry, looked up): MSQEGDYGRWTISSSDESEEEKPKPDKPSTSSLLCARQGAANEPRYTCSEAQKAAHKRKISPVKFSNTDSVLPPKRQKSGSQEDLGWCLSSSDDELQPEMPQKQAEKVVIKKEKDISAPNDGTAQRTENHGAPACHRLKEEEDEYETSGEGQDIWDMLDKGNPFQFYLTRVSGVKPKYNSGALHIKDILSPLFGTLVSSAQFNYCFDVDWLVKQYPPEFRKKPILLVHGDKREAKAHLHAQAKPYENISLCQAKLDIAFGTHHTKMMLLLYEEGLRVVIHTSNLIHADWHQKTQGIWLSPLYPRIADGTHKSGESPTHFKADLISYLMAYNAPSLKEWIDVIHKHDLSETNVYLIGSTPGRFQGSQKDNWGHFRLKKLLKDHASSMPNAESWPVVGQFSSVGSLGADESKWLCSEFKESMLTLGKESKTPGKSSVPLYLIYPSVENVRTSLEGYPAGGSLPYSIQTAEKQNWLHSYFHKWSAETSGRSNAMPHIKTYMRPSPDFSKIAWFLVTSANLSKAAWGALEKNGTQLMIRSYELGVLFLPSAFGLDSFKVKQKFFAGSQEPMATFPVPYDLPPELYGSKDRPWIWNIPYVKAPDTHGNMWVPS
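E. coli-derived human Tdp1, 1 nM final. Cpd preinc 15 min RT; substrate 15 nM final, 5 min RT; AS bead mix 10 ug/ml final, 10 min RT. Signal loss = tyrosine-FITC cleavage. No-enzyme wells = max signal.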
TDP1 cell CPT = DT40-hTDP1 cell growth loss with CPT; AID 686979; hit rate 12% among 420,000; Potency, µM (top dose mostly 46.2 µM), usual class: inhibitors; chicken DT40 Tdp1-/-;hTDP1 cells + 20 nM CPT, ATP luminescence, 48 h; also: nearly all actives have a fitted effect of over 55% in size
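Chicken DT40 Tdp1-/- cells stably complemented with human TDP1 were seeded at 400 cells/well in medium containing 20 nM camptothecin, exposed to pin-transferred compounds, and grown at 37 °C for at least 48 hr. Viability was read as ATP luminescence.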
RORg inh = ROR gamma (mouse) transcription inhibition. Drosophila S2 Gal4-RORgamma UAS-luciferase reporter, 20 h. AID 2551. hit rate 5.4% among 310,000. P51450. Potency, µM (doses to about 53.6 µM), most hits filed as inhibitors; also: nearly all actives have a fitted effect of over 60% in size
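Drosophila Schneider cells stably carrying a metallothionein-driven Gal4 DBD–ROR gamma fusion and a UAS-Photinus luciferase reporter were exposed to compound for 1 hr, then induced with copper sulfate (700 uM final) for 20 hr at ambient temperature before luminescence reading.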
Hits are given with their value; ! = repeats disagree; [ ] = dose if it differs, or a comment. Shown are actives, neighbours in structure and some others; about 19% of the full set was active somewhere. Calls follow the shape of the dose curve; as a rule, active = well fitted curve in the direction sought with a large enough effect; inconclusive = small, poorly fitted or top-dose-only effect, or another doubt; inactive = no such curve, though single readings can be large; an effect the other way counts as inactive or inconclusive.

`CCn1c(C(=O)NCCCc2ccccc2)cc2sccc21` gave VP16 counter inactive, TDP1 cell noCPT inconclusive, TDP1 inh inactive, TDP1 cell CPT inconclusive and RORg inh inconclusive.
For CCCN(CC(=O)Nc1ccccc1OC)C(=O)c1cccc(S(=O)(=O)NCc2ccccc2)c1 the results were TDP1 cell noCPT inactive, TDP1 inh inactive and TDP1 cell CPT inactive.
Screening CSCCC(NC(=O)COc1ccccc1)C(=O)N1CCN(c2ccccc2)CC1 (configuration not stated) returned TDP1 cell noCPT inconclusive, TDP1 inh inactive and TDP1 cell CPT inactive.
`CCC(=O)N1c2ccc(S(=O)(=O)CCC(=O)Nc3ccc(Br)c(C)c3)cc2CC1C` (configuration not stated) gave TDP1 cell noCPT 21µM, TDP1 inh inactive and TDP1 cell CPT 18µM.
Screening COc1ccccc1OCc1ccc(C(=O)OCC2CCCO2)o1 (configuration not stated) returned VP16 counter inactive[0.365 µM], TDP1 cell noCPT inactive, TDP1 inh inactive, TDP1 cell CPT inactive and RORg inh inactive.
`Cc1ccc2nc(-c3ccc(SCC(=O)Nc4nnc(C)s4)nc3)[nH]c2c1` gave VP16 counter inconclusive, TDP1 cell noCPT 15µM, TDP1 inh inactive, TDP1 cell CPT inconclusive and RORg inh inactive[10 µM].
Screening Cc1ccc(N2C(=O)CN(Cc3cccs3)C2=S)cc1C returned VP16 counter inactive, TDP1 cell noCPT inconclusive, TDP1 inh inactive, TDP1 cell CPT inactive and RORg inh inactive.
`O=C(/C(=C/c1ccncc1)n1ccnc1)c1ccc(Cl)cc1Cl` gave VP16 counter inactive, TDP1 cell noCPT 13µM, TDP1 inh inactive, TDP1 cell CPT 16µM and RORg inh inconclusive.
`O=c1sc(N2CCN(c3ccccc3F)CC2)nc2ccsc12` gave VP16 counter inconclusive, TDP1 cell noCPT inconclusive, TDP1 inh inactive, TDP1 cell CPT inconclusive and RORg inh inactive.
c1ccc(N2CCOCCOCCOCCOCCOCC2)cc1 was read as VP16 counter inactive, TDP1 cell noCPT inactive, TDP1 inh inactive, TDP1 cell CPT inactive and RORg inh inactive.
Screening Cc1cc(C)nc(NC(=O)C(c2ccccc2)c2ccccc2)n1 returned VP16 counter inactive, TDP1 cell noCPT inactive, TDP1 inh inactive, TDP1 cell CPT inconclusive and RORg inh inactive.
`O=C(c1cccc(F)c1)N1CCC2(CCCN(c3ccncc3)C2)CC1` gave VP16 counter inactive, TDP1 cell noCPT inconclusive, TDP1 cell CPT inactive and RORg inh inactive.
For C[C@H](CO)N1C[C@H](C)[C@@H](CN(C)C)Oc2c(NC(=O)Cc3ccccc3)cccc2C1=O the results were TDP1 cell noCPT inactive, TDP1 inh inactive and TDP1 cell CPT inconclusive.
COC(=O)c1sccc1NC(=S)NCc1ccc(Cl)cc1 was read as VP16 counter 1.3µM, TDP1 cell noCPT inactive, TDP1 cell CPT inactive and RORg inh 0.79µM.
Screening COc1ccc(OC)c(NC=C2C(=O)OC(C)(C)OC2=O)c1 returned VP16 counter inactive, TDP1 cell noCPT inactive, TDP1 inh inactive, TDP1 cell CPT inactive and RORg inh inactive.
`CC(=O)OCC(=O)[C@@]1(O)CC[C@H]2[C@@H]3C[C@H](C)C4=CC(=O)C=C[C@]4(C)[C@H]3[C@@H](O)C[C@@]21C` gave VP16 counter inactive, TDP1 cell noCPT inconclusive, TDP1 cell CPT inconclusive and RORg inh inactive.
CCN(CC(=O)Nc1cc(Cl)ccc1C)C(=O)C1CCN(c2ncnc3sc(C)c(C)c23)CC1 was read as TDP1 cell noCPT 6.5µM and TDP1 cell CPT 18µM.
`Nc1ccc2nc(-c3ccccc3)cnc2c1` gave TDP1 cell noCPT inactive and TDP1 cell CPT inactive.
Screening O=C(OCc1nnc(-c2ccccc2)o1)c1cc(S(=O)(=O)N2CCOCC2)c(Cl)cc1Cl returned VP16 counter inactive, TDP1 cell noCPT 7.3µM, TDP1 inh inactive, TDP1 cell CPT 21µM and RORg inh inactive.
CCOC(=O)N1CCN(c2c(N3CCN(c4cccc(C)c4C)CC3)c(=O)c2=O)CC1 was read as VP16 counter inactive, TDP1 cell noCPT inactive, TDP1 inh inactive, TDP1 cell CPT inactive and RORg inh inactive.
`COc1cccc(C(=O)Nc2ccc(-c3nc4ccccc4o3)c(O)c2)c1` gave VP16 counter 7.08µM, TDP1 cell noCPT 16.4µM, TDP1 inh inactive, TDP1 cell CPT 18.4µM and RORg inh 5.01µM.
O=C(NNC(=S)Nc1ccccc1Cl)C1CC1 was read as VP16 counter inconclusive, TDP1 cell noCPT inactive, TDP1 inh inactive, TDP1 cell CPT inactive and RORg inh 11.2µM.
Screening CN(C)CCNC(=O)c1c(CSc2ccc(Cl)cc2)noc1C(=O)NCc1ccccc1 returned TDP1 cell noCPT 16.4µM and TDP1 cell CPT 18.4µM.
For Cc1[nH]c2ccccc2c1/C=N/NC(=O)c1cc(-c2ccccc2)n[nH]1 the results were VP16 counter inactive, TDP1 cell noCPT 18µM, TDP1 inh inactive, TDP1 cell CPT inconclusive and RORg inh inactive.
For CCC(C(=O)Nc1cc(C)nn1-c1nc(C)cc(C)n1)c1ccccc1 (configuration not stated) the results were VP16 counter inactive, TDP1 cell noCPT 18µM, TDP1 inh inactive, TDP1 cell CPT 26µM and RORg inh inactive.
`Cc1ccc(NC(=O)c2ccc3ccccc3n2)cc1S(=O)(=O)N(C)C` gave VP16 counter inactive, TDP1 cell noCPT 12µM, TDP1 inh inactive, TDP1 cell CPT inconclusive and RORg inh inactive.
O=C(/C=C/c1ccc2c(c1)OCO2)NCCS(=O)(=O)N1CCN(c2ccccc2)CC1 was read as TDP1 cell noCPT inconclusive and TDP1 cell CPT inactive.
Screening CCCCC1CC(CSC(=N)N)OC1=O (configuration not stated) returned VP16 counter inactive, TDP1 cell noCPT inconclusive, TDP1 inh inactive, TDP1 cell CPT inconclusive and RORg inh inactive.
`COCCn1c(C)cc(C(=O)CSc2nc3ccccc3c(=O)[nH]2)c1C` gave VP16 counter inactive, TDP1 cell noCPT 15µM, TDP1 inh inactive, TDP1 cell CPT 16µM and RORg inh inactive.
Screening Cc1cccc(NC(=O)CSc2nc(=O)n(Cc3cccnc3)c3c2CCC3)c1 returned TDP1 cell noCPT inactive, TDP1 inh inactive and TDP1 cell CPT inactive.
Screening CCN(C(=O)COC(=O)c1ccc2c(c1)OCO2)c1ccc(F)cc1 returned TDP1 cell noCPT inactive, TDP1 inh inactive and TDP1 cell CPT inconclusive.
Screening Nc1ccccc1C#Cc1ccc2[nH]ccc2c1 returned TDP1 cell noCPT inactive and TDP1 cell CPT inactive.
Screening Nc1ccc(Oc2cc(N)cc(Oc3ccccc3)c2)cc1 returned VP16 counter inactive, TDP1 cell noCPT inactive, TDP1 cell CPT inactive and RORg inh inactive.
Cc1ccccc1NS(=O)(=O)c1ccc(OCC(=O)NCc2cccnc2)cc1 was read as VP16 counter inactive, TDP1 cell noCPT inactive, TDP1 inh inactive, TDP1 cell CPT inactive and RORg inh inactive.
Screening CCOc1cc(/C=C2\SC(=N)N(c3nccs3)C2=O)ccc1OCCN1CCOCC1 returned VP16 counter 2.82µM, TDP1 cell noCPT 20.6µM, TDP1 inh inactive, TDP1 cell CPT 16.4µM and RORg inh 0.562µM.
Cc1nn(CCc2nc(-c3ccco3)cs2)c2[nH]c(=O)cc(C(F)(F)F)c12 was read as VP16 counter inactive, TDP1 cell noCPT inconclusive, TDP1 inh inconclusive, TDP1 cell CPT inconclusive and RORg inh inactive.
CC1=C(C(=O)OC2CCCCCC2)C(c2c(F)cccc2Cl)CC(=O)N1 (configuration not stated) was read as TDP1 cell noCPT 16.4µM, TDP1 inh inactive[12.3 µM] and TDP1 cell CPT inconclusive.

High-throughput results as filed in PubChem BioAssay.
